Measurements published in PubChem BioAssay AID504757 (Sanford-Burnham Center for Chemical Genomics, 2011).
The other results are listed elsewhere or left out. Calls of active or inactive are those of the source. No stated cut-off is given here; in the data, active means inhibition above about 39%; inactive means the rest.

These molecules were tested against Cysteine protease ATG4B (Homo sapiens) (UniProt Q9Y4P1) (assay: re-tested blockers of ATG4B cleavage activity – biochemical, fluorescence, single concentration, confirmation (AID 504757)). Conditions: ATG4B protease fluorescent substrate cleavage assay; at 8.33 µM; active compounds read high.
Cysteine protease ATG4B (Homo sapiens), sequence (Q9Y4P1 whole entry, looked up): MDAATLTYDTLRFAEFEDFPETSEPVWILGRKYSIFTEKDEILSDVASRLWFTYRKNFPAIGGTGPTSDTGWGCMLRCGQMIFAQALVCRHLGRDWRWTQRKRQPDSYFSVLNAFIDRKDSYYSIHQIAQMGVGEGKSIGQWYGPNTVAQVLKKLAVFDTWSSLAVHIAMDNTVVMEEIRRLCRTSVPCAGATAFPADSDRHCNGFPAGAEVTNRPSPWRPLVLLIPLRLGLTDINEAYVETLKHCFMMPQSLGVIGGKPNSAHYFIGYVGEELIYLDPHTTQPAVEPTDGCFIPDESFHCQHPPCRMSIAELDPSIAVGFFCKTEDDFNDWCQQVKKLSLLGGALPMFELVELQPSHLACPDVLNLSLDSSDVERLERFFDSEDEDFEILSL

inhibition, active:
O=C(O)CCn1cc(/C=C/C(=O)c2ccc(Cl)cc2)c(-c2cccc(Br)c2)n1 56.8%
Cc1ccc(-c2cc(C(=O)N3CCc4ccccc4C3)no2)cc1 66.7%
Clc1ccccc1CSc1nnc(-c2ccco2)c(-c2ccco2)n1 64.1%
CCOC(=O)C(C)Sc1nc2ccccc2c(=O)n1CC1CCCCC1 (stereo unspecified) 54.5%
CCOC(=O)c1c(-c2ccccc2)oc2cc(Br)c(O)c(C=O)c12 79%
CCc1ccc2c(c1)C(c1ccc([N+](=O)[O-])cc1)=NNC(c1ccccc1)=N2 51.2%
FC(F)(F)Oc1ccc(NC(=S)NCc2ccccc2)cc1 71.7%
O=C(O)C(c1ccccc1)N1C(=O)/C(=C\c2ccc(-c3cccc(Cl)c3)o2)SC1=S (stereo unspecified) 38.8%
Cc1ccc(N=C2NC(=O)/C(=C/C=C/c3ccco3)S2)cc1C 66.8%
CC(=O)Nc1ccc(C(=O)Nc2nc(-c3cc(C)n(Cc4ccccc4)c3C)cs2)cc1 62.7%
CCCC1=Nc2cc(C(=O)NCc3ccco3)ccc2Sc2ccccc21 54.3%
OC(CNCc1ccc(Cl)c(Cl)c1)c1ccccc1 (stereo unspecified) 73.9%
NC(=O)c1sc2nc3c(c(-c4ccccc4)c2c1N)CCC3 57.5%
COc1ccc(/C=C2\CCc3ccccc3C2=O)c(OC)c1OC 90.7%
CN(C)Cc1ccc(F)cc1Sc1cc(Cl)ccc1Cl 67.4%
COC(=O)N/N=C/c1cn(CCCOc2ccc(C)cc2)c2ccccc12 64.9%
Cc1ccc(-n2c(SCC(=O)N/N=C/C=C/c3ccccc3[N+](=O)[O-])nc3ccccc3c2=O)cc1 46.6%
COc1ccc(/C=C2/SC(=O)N(CCCCCC(=O)Nc3ccccc3C(=O)O)C2=S)cc1 56.7%
Cc1ccc(CSc2nc(-c3ccccc3)c(C#N)c(=O)[nH]2)cc1 54.3%
CCCOc1ccc2c3c(c(=O)oc2c1OCCC)CCC3 60.3%
O=C1Nc2cc(Cl)c(Cl)cc2N(O)N1c1cc(Cl)cc(Cl)c1 64.3%
